Screen size: about 330,000 compounds; about 300 (0.091%) were called active. Another 4% or so got no clear call; they are omitted. Calls come from the whole dose curve; as a rule, active = well fitted inhibition curve with a large enough effect; inconclusive = small, poorly fitted or top-dose-only effect, or effect the other way, or another doubt; inactive = no such curve, though single readings can be large or run the other way. For the sample, actives were picked, then their nearest neighbours and some compounds at random.
target: Lysosomal acid glucosylceramidase (Homo sapiens) (UniProt P04062); test: qHTS Assay for Inhibitors and Activators of N370S glucocerebrosidase as a Potential Chaperone Treatment of Gaucher Disease; conditions: N370S GC spleen homogenate, 4MU-glucoside fluorescence; series mostly up to 59.4 µM; activity change, negative = inhibition: at the top concentration;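 for activity change, negative = inhibition: 0% = full enzyme activity and -100% = no enzyme basal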
Potency is the fitted concentration of half-maximal effect.

| Compound | activity change, negative = inhibition | Potency |
| --- | --- | --- |
| CC1(C)OC(C(O)(c2ccccc2)c2ccccc2)C(C(O)(c2ccccc2)c2ccccc2)O1 (stereo not given) | -1.37% [at 12.8 µM] (inactive) | – |
| CN(CC(=O)NC(=O)Nc1ccccc1F)Cc1ccccc1 | -12.4% (inactive) | – |
| COc1cccc(CC(=O)N2CCc3nc(COc4ccccc4)c4c(c3C2)CO[C@@H](C)C4)c1 | 3.29% [at 12.8 µM] (inactive) | – |
| COc1ccccc1CNS(=O)(=O)c1cc(C(=O)NCc2ccccn2)c(Cl)cc1Cl | -9.28% (inactive) | – |
| CC1(C)OC2CC3C4CCC5=CC(=O)CCC5(C)C4(F)C(O)CC3(C)[C@]2(C(=O)CCl)O1 (stereo not given in full) | -5.68% (inactive) | – |
| Cc1cc(C)cc(NC(=O)C(c2ccccc2)N2CCN(CC(=O)N3CCCC3)CC2)c1 (stereo not given) | -10.5% (inactive) | – |
| Fc1ccc(Cl)cc1-c1nc(Nc2ccncc2)c2nccnc2n1 | -3.89% (inactive) | – |
| COc1cc(C2C(C#N)=C(C)NC3=C2C(=O)CC(C)(C)C3)ccc1O (stereo not given) | – | 10 µM (active) |
| COc1ccc(-c2nc3c(c4c2C[C@H](c2ccccc2)OC4)CN(C(=O)C2CC2)CC3)c(C)c1 | -14.3% [at 12.8 µM] (inactive) | – |
| CC(C)(Oc1ccc(Cl)cc1)C(=O)OCC(=O)NCCc1ccc(S(N)(=O)=O)cc1 | -2.49% (inactive) | – |
| CCCCNc1nc(C)nc2c1nc(-c1ccccc1)n2CCCCN(CC)CC | -8.02% (inactive) | – |
| COc1cccc([C@@H]2Oc3ccc(Br)cc3C(=O)[C@H]2OC(=O)NCc2ccc3c(c2)OCO3)c1 | 7.03% (inactive) | – |
| C=C1/C(=C\C=C2\CCCC3(C)C2CCC3C(C)/C=C/C(O)C2CC2)CC(O)CC1O (stereo not given) | -4.51% (inactive) | – |
| CCOCCOC(=O)C(C)Oc1ccc(Oc2ncc(C(F)(F)F)cc2Cl)cc1 (stereo not given) | -1.23% (inactive) | – |
| Cc1ccc(C(=O)NCCN2CCOCC2)cc1C | 0.992% (inactive) | – |
| CC(C)(C)c1ccc(S(=O)(=O)N2CCN(C(=O)c3ccc4c(c3)C(=O)N(Cc3ccncc3)C4=O)CC2)cc1 | -4.23% (inactive) | – |
| C[C@@H]1O[C@@H](O[C@@H]2[C@@H](O)[C@H](OCCc3ccc(O)c(O)c3)O[C@H](CO[C@@H]3O[C@H](CO)[C@@H](O)[C@H](O)[C@H]3O)[C@H]2OC(=O)/C=C/c2ccc(O)c(O)c2)[C@H](O)[C@H](O)[C@H]1O | -12.8% (inactive) | – |
| COC(=O)N1C(/C=C/C=C/c2ccc(OC)cc2)=Cc2ccccc2C1CC(C)=O (stereo not given) | -10.4% [at 12.8 µM] (inactive) | – |
| Cc1cc(N(C)C)nc(Cl)n1 | 0.258% (inactive) | – |
| CC(C)[C@@H](CC(=O)N[C@@H]1CCNC[C@H]1C(=O)N[C@H](CC(=O)N[C@@H](CCC(=O)O)CC(=O)O)Cc1ccccc1)NC(=O)C[C@H](CO)NC(=O)[C@@H]1CNCC[C@H]1N | 2.57% (inactive) | – |
| Cc1cccc(N2CCN(C(=O)c3cccc(S(=O)(=O)N4CCc5ccccc5C4)c3)CC2C)c1 (stereo not given) | -25.4% (inactive) | – |
| CCC1=Nc2cc(C(=O)NCCCN3CCOCC3)ccc2Sc2ccc(Br)cc21 | -29.8% (inactive) | – |

| Compound | activity change, negative = inhibition | Potency |
| --- | --- | --- |
| C=C1CCN(C(CC(C)C)C(=O)NCc2cc(OC)c(OC)c(OC)c2)S(=O)(=O)c2ccccc21 (stereo not given) | -17% (inactive) | – |
| C=CCOC(=O)C(=C)C | -1.86% (inactive) | – |
| COc1ccc(-c2nc3c(c4c2C[C@H](c2ccccc2)OC4)CN(S(=O)(=O)c2c(C)noc2C)CC3)c(C)c1 | -9.78% [at 12.8 µM] (inactive) | – |
| CNC(=O)C1CC(=O)N(c2ccc(OCC(=O)Nc3ccccc3C)cc2)C1 (stereo not given) | -0.727% (inactive) | – |
| COC(=O)C1(Cc2ccccc2)C=C2C(=C(C)C(=O)C2C)CN1 (stereo not given) | -2.63% (inactive) | – |
| O=S(O)S(=O)(=O)O | -2.71% (inactive) | – |
| CC(C)(O/N=C(\C(=O)N[C@@H]1C(=O)N2C(C(=O)[O-])=C(C[n+]3ccccc3)CS[C@@H]12)c1csc(N)n1)C(=O)O | 5.35% [at 21.6 µM] (inactive) | – |
| CCN(C(=O)COC(=O)CCOc1cccc(C)c1)c1c(N)n(Cc2ccccc2)c(=O)[nH]c1=O | -8.31% (inactive) | – |
| O=C(CN1CCCCC1)Nc1ccccc1C(=O)NC1CC1 | -15.8% (inactive) | – |
| CCN(CC)CCCCn1c(-c2ccccc2)nc2c(N3CCOCC3)nc(C)nc21 | -6.36% (inactive) | – |
| CC(C)C(NS(=O)(=O)c1ccc(-c2ccc(Br)cc2)cc1)C(=O)O (stereo not given) | -1% (inactive) | – |
| O=[N+]([O-])c1ccc(N=Cc2c(O)ccc3ccccc23)cc1 | inactive | – |
| C=CCC(C)(O)c1ccco1 (stereo not given) | -11% (inactive) | – |
| C=C(C)C(=O)c1ccc(F)cc1 | 5.76% (inactive) | – |
| O=C(CCNC(=O)c1ccc([N+](=O)[O-])cc1)NC1CCCCC1 | -0.406% (inactive) | – |
| CCc1cccc(NC(=O)COC(=O)c2cc(=O)c3ccccc3o2)c1 | 0.464% (inactive) | – |
| O=C(CN1CCCCC1)NC(=O)Nc1ccccc1F | -13.3% (inactive) | – |
| CC(C)=CCC[C@]1(C)[C@@H](CC=C(C)C)C[C@@]2(CC=C(C)C)C(=O)[C@]1(C(=O)C(C)C)C(=O)C(CC=C(C)C)=C2O | -4.71% (inactive) | – |
| Cc1cccc(N2CCN(S(=O)(=O)c3ccc(-c4cc(C)no4)s3)CC2C)c1 (stereo not given) | -0.877% (inactive) | – |
| CC1(C(=O)OCC(=O)Nc2ncc(Cl)cc2Cl)CC1(Cl)Cl (stereo not given) | -0.315% (inactive) | – |
| O=C(COC(=O)c1ccccc1Cl)NC1CCCCCCC1 | 1.18% (inactive) | – |
| Cc1cccc(N2CCN(S(=O)(=O)c3ccc4[nH]c(=O)c(=O)[nH]c4c3)CC2C)c1 (stereo not given) | – | 12.6 µM (active) |

| Compound | activity change, negative = inhibition | Potency |
| --- | --- | --- |
| CCCC[C@@H]1C[C@H]1C(NC(=O)c1ccco1)c1ccc(C(=O)OC)cc1 (stereo not given in full) | -2.07% (inactive) | – |
| CC(=O)OCCC(C)C | inactive | – |
| COc1ccc(C2CC(O)(c3ccccc3)Oc3cc(C)cc(C)c32)cc1 (stereo not given) | 3.66% (inactive) | – |
| CO[C@@]12[C@@H](COC(N)=O)C3=C(C(=O)C(C)=C(N)C3=O)N1C[C@@H]1N[C@@H]12 | -3.21% (inactive) | – |
| O=C(NCc1ccccn1)[C@]1(C(F)(F)F)C[C@H](CCc2ccccc2)CCCO1 | 7.16% (inactive) | – |
| Cc1cccc(CNc2ccnc(-c3cccnc3)n2)c1 | 4% (inactive) | – |
| C1CCC2OC2C1 (stereo not given) | 4.47% (inactive) | – |
| CCCn1c(-c2ccc(F)cc2)nc2c(NCC3CCCN3CC)nc(C)nc21 (stereo not given) | 3.01% (inactive) | – |
| CN(C)CCCNC(=S)NCc1ccc(Cl)cc1 | -7.45% (inactive) | – |
| CCCCn1c(N)c(N(CCC(C)C)C(=O)COC(=O)c2ccc(CC)cc2)c(=O)[nH]c1=O | -8.39% (inactive) | – |
| O=C(CN1CCN(C2CCS(=O)(=O)C2)CC1)N1N=C(c2ccc(Cl)cc2)CC1c1ccco1 (stereo not given) | -0.578% (inactive) | – |
| Cc1nc(-c2ccc(F)cc2)c(CC(=O)N(C)CC(=O)Nc2c(C)cccc2C)s1 | -17.5% (inactive) | – |
| CC(C)c1cnc(NC(=O)Cc2ccccc2)s1 | 21.3% (inactive) | – |
| CCN(CC)S(=O)(=O)c1ccc(CNC(=O)CN2C(=O)NC3(CCc4ccccc43)C2=O)cc1 (stereo not given) | 1.57% (inactive) | – |
| COCCNc1nc(-c2ccccc2)nc2c1oc1ccccc12 | 26.2% (inactive) | – |
| Cn1c(N)c(C(=O)COC(=O)c2cc(C(F)(F)F)nc3c(C(F)(F)F)cccc23)c(=O)n(C)c1=O | -1.81% (inactive) | – |
| C=CCOC(=O)C(C(C)=O)C(NC(=O)OC)c1ccccc1 (stereo not given) | -15.4% [at 12.8 µM] (inactive) | – |
| COc1cc(C(c2c(NC(=O)c3ccco3)sc(C)c2C)N2CCOCC2)cc(OC)c1OC (stereo not given) | -2.37% (inactive) | – |
| Cc1cc2nc3c(=O)[nH]c(=O)nc-3n(C[C@H](O)[C@H](O)[C@H](O)CO)c2cc1C | 2.13% (inactive) | – |
| Cc1ccc(SCC(CC(C)C)N2CCN(CCc3ccccc3)CCC2=O)cc1 (stereo not given) | -11.1% (inactive) | – |
| CN1CCN(c2ccc(NC(=O)c3cc(Cl)c4c(c3)OCCO4)cc2)CC1 | -1.3% (inactive) | – |

From PubChem BioAssay AID2101 (National Center for Advancing Translational Sciences (NCATS), 2009)
